Mdm2 MdmX PPI: inhibitors of human Mdm2/MdmX interaction | O15151+Q00987 | SaOS-2 split-luciferase Mdm2/MdmX complementation, luminescence | inhibition, % at 8 µM | 330,000 tested, 3% active | AID 485346;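 active means inhibition of at least 50% at 8 µM in the primary screen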
MPTP block: permeability transition pore inhibition; isolated mouse mitochondria, Ca2+ swelling absorbance, 30 min; inhibition, % at 10 µM; 360,000 tested, 1.4% active; AID 602449;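 active means inhibition of 50% or more, scaled per plate between neutral and stimulator controls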;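 further: 0% = DMSO wells given calcium and 100% = 1 mM EGTA wells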
SKKanGAS inh: SKKanGAS growth inhibition. S. pyogenes SKKanGAS, kanamycin growth, BacTiter-Glo, 6 h. inhibition, % at 7.5 µM. 300,000 tested, 1.3% active. AID 1662;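 active means mean replicate score, as percent of positive control median, at least 50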;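 further: strain carries kanamycin resistance gene driven by streptokinase promoter and grows in 40 µg/ml kanamycin; loss of luminescence reflects streptokinase promoter inhibition or plain growth inhibition; 0% = median of DMSO wells and 100% = positive control at its reference dose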
NR3A LBD binder: modulators (binders) of human NR3A ligand-binding domain. Tm shift relative to glycine control, % at 25 µM. 340,000 tested, 2.5% active. NR3A LBD differential scanning fluorimetry, Tm shift; 0% = protein alone, 100% = glycine-bound protein. AID 1259313;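 active means melting temperature shift of at least 10% of the positive control shift, at one fixed dose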
CSC inhib: blocks cancer stem cells; cancer stem cell-like cells viability, luminescence; 300,000 tested, 1.1% active; inhibition, % at 7.5 µM; in the data active means inhibition above about 75%; tested in HMLE shEcad cells
Beta apoptosis: beta cell apoptosis inhibition; protection from apoptosis, % (concentration not given with the values); 300,000 tested, 0.8% active; INS-1E cytokine-induced death, ATP luminescence, 48 h; percent of positive-control rescue, neutral wells zero;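 active means Every replicate reaches about 75%, or at least half do and their mean reaches it too, limit read from the data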;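 further: 0% = cytokine-treated negative control wells and 100% = positive control rescue; higher means more ATP so stronger rescue from cytokine killing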
Starred values were filed as active, the others as inactive; . = no result shown. Compounds with a hit are over-represented: about 6.9% of the library has one in this group of screens.

SMILES | Mdm2 MdmX PPI | MPTP block | SKKanGAS inh | NR3A LBD binder | CSC inhib | Beta apoptosis
O=C(NCc1ccc(C(F)(F)F)cc1)c1ccc2c(c1)S(=O)(=O)c1ccccc1C2=O | -11 | 5 | 51* | 0 | 0 | -2
N=C1S/C(=C\c2ccccc2F)C(=O)N1c1ccc(F)cc1 | 1 | 11 | -3 | 11* | -2 | -3
O=C(O)CCC(=O)Nc1nnc(C(F)(F)F)s1 | -3 | 0 | . | 2 | -8 | 2
COc1ccc(C(=O)N/N=C(/C)c2cccc(NC(=O)C(F)(F)F)c2)cc1 | -32 | 10 | -18 | 10* | -6 | -8
COc1cc(OC)c(C(=O)OCC(=O)NCCC2=CCCCC2)cc1OC | 11 | 0 | -3 | -1 | -12 | .

Compound activity: PubChem, several laboratories
